Hit rate of the full screen: of about 69,000 compounds, about 420 (0.61%) showed an effect of 50% or more. The sample holds strong results, similar compounds and a random draw of the others, so the mix is not that of the screen.

The record followed here is ChEMBL document CHEMBL3988442, “University of Dundee, Small-Polar-MMV Screening Library” (2021).

The test deals with T1, Histidine--tRNA ligase (Leishmania infantum) (UniProt A4I591).
T1 sequence (whole entry): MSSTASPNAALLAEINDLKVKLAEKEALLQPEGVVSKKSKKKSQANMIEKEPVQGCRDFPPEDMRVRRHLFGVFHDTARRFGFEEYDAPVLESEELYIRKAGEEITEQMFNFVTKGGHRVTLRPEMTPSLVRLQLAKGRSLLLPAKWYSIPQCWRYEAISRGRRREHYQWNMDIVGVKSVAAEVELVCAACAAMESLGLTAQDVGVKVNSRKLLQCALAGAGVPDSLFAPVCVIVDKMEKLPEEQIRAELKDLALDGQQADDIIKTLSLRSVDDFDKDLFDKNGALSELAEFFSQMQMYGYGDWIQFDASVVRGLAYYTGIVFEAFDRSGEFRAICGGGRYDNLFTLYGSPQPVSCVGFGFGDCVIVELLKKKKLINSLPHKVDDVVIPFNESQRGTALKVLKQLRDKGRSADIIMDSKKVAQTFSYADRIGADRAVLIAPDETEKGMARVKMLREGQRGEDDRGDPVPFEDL
Nature of the test: Leishmania infantum Histidine tRNA synthetase (LdHisRS). It counts as functional. Also noted: scale not given: in the data most compounds retested in dose-response had high values. The settings on record: 30 µM.
Turning to `CCOc1ccc(C(=O)N2C[C@H]3CC[C@@H]2CN(C)C3)cc1OCC`, the Percent Effect was found to be 15.1%.
In the case of `Cc1noc(C)c1CN1CCO[C@H]2CN(C(=O)C3CCOCC3)C[C@H]21`, the Percent Effect came to 7.96%.
Then `COc1ccc(CNC(=O)c2ccc(=O)n(C)c2)cc1C`, with -2.08%.
The result for `Cc1nc(CN2C[C@@H]3CN(c4ncc(F)cn4)C[C@@H]3C2=O)cs1` reads 19.7%; that for `Cn1cc(C(=O)N2CCCC2c2ccc3c(c2)OCO3)ccc1=O` (centres undefined), 12.1%; that for `CN(C)CCn1c(=O)oc2ccc(NC(=O)C3CCCO3)cc21` (centres undefined), 53.4%.
Turning to `CN1C(=O)[C@H]2CC[C@@H]1CN(C(=O)Nc1ccccc1C(F)(F)F)C2`, the Percent Effect turned out to be 7.84%.
Then `Cc1nccn1-c1cccc(C2CCCN(C(=O)c3cc[nH]n3)C2)n1` (centres undefined), with 17.1%; and `O=S(=O)(CCCn1cncn1)Cc1ccccc1Cl`, with 19.7%; and `O=C(c1ccco1)N1C[C@H]2CCCN(Cc3ccc(F)cc3)[C@H]2C1`, with 10.9%.
Then `O=C(NCc1ccco1)[C@@]12CCO[C@@H]1CCN(CC1CCOCC1)C2`, with 20%.
As to `c1cnn(CCCO[C@@H]2CC[C@H]3[C@H]2OCCN3CC2CCOCC2)c1`, the Percent Effect worked out at 13.9%.
Turning to `c1cnc(N2CCC3(CC2)CN(CC2CC2)c2ccccc23)nc1`, the Percent Effect was determined as 70.7%.
Then `Cc1ccc(CN2CC[C@H]3C[C@@H](c4nc(C5CC5)cs4)O[C@@H]3C2)o1`, with 19.8%; and `OC1CCN(Cc2c(-c3ccco3)[nH]c3ncccc23)CC1`, with 30.4%; and `COCCNC(=O)[C@H]1CN(c2nnc(C)s2)C[C@H]2OCC[C@@H]12`, with 5.11%.
Then `c1cc(-c2ccc3c(c2)CCC32CCN(c3nncs3)CC2)ccn1`, with 66.1%.
The result for `COCCN(C(=O)c1ccccn1)c1nc2c(s1)CCc1c-2cnn1C` reads 101%; that for `Cn1nc2c(cc1=O)CN(Cc1nc(-c3ccoc3)no1)CC2`, 16%; that for `Cn1cnc2c1CCN(Cc1csc(-c3ccc(F)cc3)n1)C2`, 10.2%.
As for `CCC1CN(CCNC(C)=O)CCN1CCOC` (centres undefined), the Percent Effect stood at 4.76%.
Then `O=C(NCC1CC1)[C@@H]1CCO[C@@H]2CCN(Cc3ccsc3)C[C@H]21`, with 20%.
The result for `Cc1ccccc1C(=O)NCc1ccc(N2CCNC(=O)C2)cc1` reads 44.2%; that for `Cc1cccc(N(CCC(N)=O)C(=O)c2cnccn2)c1`, 5%.
Then `O=C(O)[C@]12CCCN(Cc3ccsc3)C[C@H]1CN(c1ncccn1)C2`, with 10.5%; and `CS(=O)(=O)N[C@H]1COC[C@@H]2CN(Cc3ccco3)C[C@@H]21`, with -1.39%; and `COc1ccccc1C1CC(=O)Nc2nc(N3CCCCC3)sc21` (centres undefined), with 118%.
With `Cc1nccn1-c1cccc(C2CCCN(C3CCCC3)C2)n1` (centres undefined), the Percent Effect was 65.2%.
The result for `O=C1NCCO[C@H]2CN(C(=O)Cc3ccco3)CC[C@@H]12` reads 18%.
Then `O=C1NC[C@@]2(C(=O)O)CN(Cc3ccc(Oc4ccccc4)cc3)C[C@@H]12`, with 12.1%; and `Cc1nc(CN2CCO[C@@H]3CN(C(=O)CC4CC4)CC[C@@H]3C2)cs1`, with 12.7%; and `O=C(NCC1CC1)[C@H]1C[C@H]2OCC[C@H]2N(Cc2ccoc2)C1`, with 10.5%.
The result for `CC(C)CN1C[C@H]2C[C@H](C(=O)N3CCCC3)[C@@H](C1)O2` reads 13.2%; that for `CCS(=O)(=O)N1CCC2(CC1)CC[C@@]1(C(=O)NC)CN(C(C)=O)C[C@@H]21`, 19.7%.
`COc1ccc(F)c(CN2CC(=O)N(c3ccccc3C)CC2C)c1` (centres undefined): the Percent Effect is 31.3%.
Then `COc1cccn(CC(=O)N2CCCC3(CCOCC3)C2)c1=O`, with 98.9%; and `Cn1nccc1C(=O)N1C[C@@H]2CC[C@H](Oc3cccc(F)c3)[C@@H]2C1`, with 18%; and `Cc1ccc(F)cc1CC(=O)N1CC[C@@]2(O)CCNC[C@H]2C1`, with 4.92%.
Then `CC(C)NC(=O)c1nc2c(s1)CCCN2Cc1ccccc1`, with 38.5%; and `CCc1cnc(CN(C)C(C)C(=O)N2CCc3ccccc3C2)s1` (centres undefined), with 9.09%.
Then `O=C1C[C@H]2CC[C@@H](CN1)N2C(=O)CCc1ccccc1`, with 8.39%.
On to `O=C(NCc1cccnc1N1CCc2ccccc2C1)c1cc(=O)[nH][nH]1`, for which the Percent Effect was found to be 50%.
The result for `O=C(CC1CC1)N[C@@H]1CN(Cc2ccoc2)C[C@@H]2CCCO[C@@H]21` reads -31.4%.
The result for `NC(=O)C1CCN(C(=O)Cc2cnc(-c3c(Cl)cccc3Cl)s2)CC1` reads 12.1%.
With `O=C1N(CC2CC2)CCC12CCN(c1ncccn1)CC2`, the Percent Effect stood at 24.4%.
Then `CCCN(C(=O)c1ccccn1)c1nc2c(s1)CCc1c-2cnn1C`, with 106%.
The result for `CCCOc1ccc(C(=O)N2CC[C@H]3CC[C@@H](C2)N3)cc1Cl` reads 9.17%.
As to `Cc1n[nH]c(C)c1CN1CC[C@@H]2[C@@H](CCC(=O)N2CCc2c[nH]cn2)C1`, the Percent Effect is 19.4%.
Then `CC(c1ccccc1)N1Cc2nc(N(C)C)ncc2C1=O` (centres undefined), with 3.54%; and `O=C(c1cscn1)N1C[C@H]2CCCC(OCc3cccnc3)[C@H]2C1` (some centres undefined), with 17%; and `CN(C)CCN1C(=O)C[C@@H]2[C@@H]1CCN2S(=O)(=O)c1ccccc1`, with 13.6%.
Then `Cc1ccc(-c2nnc(CN3CCc4nn(C)c(=O)cc4C3)o2)cc1`, with 106%; and `CS(=O)(=O)CCC(=O)N1C[C@@H]2CC[C@H](C1)N(Cc1ccccn1)C2=O`, with 18%.
The result for `Cn1cnc(S(=O)(=O)N2CCO[C@H]3[C@@H](OCC4CC4)CC[C@@H]32)c1` reads -5.26%; that for `CCc1ccccc1OCCN1CC[C@@]2(O)CCNC[C@H]2C1`, 15.8%; that for `CCCN(C(=O)c1cccnc1)c1nc2c(s1)CCc1c-2cnn1C`, 101%.
For `Cc1cccc(CN2C[C@@H]3COC[C@]3(CNC(=O)C3CC3)C2)c1`, the Percent Effect turned out to be 11.9%.
Then `Cc1nc2ccccc2nc1CN(C)CC1CCCN1c1cccnn1` (centres undefined), with 34.7%.
For the compound `CN(C)C(=O)N1C[C@@H]2CC[C@H](C1)N(Cc1ccc3nsnc3c1)C2`, the Percent Effect was found to be 24%.
Then `c1cncc(NCCNC2CSCCSC2)c1`, with 74.3%; and `CCC(C#N)NC(=O)c1sccc1OC` (centres undefined), with 10.6%; and `COc1cccc(N2CCN(Cc3ccc4occc4c3)CC2=O)c1`, with 13.5%.
Consider `COc1ccccc1CC(=O)N1CC[C@H](O)[C@]2(CCCO2)C1`, for which the Percent Effect came to 18.8%.
In the case of `Cc1ccoc1C(=O)N1CC[C@@H]2O[C@@H](C)C[C@H]2C1`, the Percent Effect was found to be 12.3%.
Consider `COC[C@@]12CCO[C@@H]1CCN(Cc1ccc(C)s1)C2`, for which the Percent Effect was -2%.
Then `CNC(=O)[C@@H]1CC[C@@H]2[C@@H](CCN2Cc2cn(C)c3ccccc23)O1`, with 13.2%.
As to `Cc1ccnc(N2C[C@@H]3CC[C@H](C2)N(CC2CCC2)C3=O)n1`, the Percent Effect worked out at 34.4%.
The result for `CN(Cc1cncnc1)[C@@H]1CN(C(=O)c2ccco2)[C@@H]2CCCO[C@H]12` reads 17.3%; that for `CC(CCc1ccccc1)NC(=O)Nc1cnn(CC(N)=O)c1` (centres undefined), 24.3%.
The result for `COCc1nc2cc(NCc3ncc[nH]3)ccc2o1` reads 38.4%; that for `Nc1ccnc(-c2cc(NC3CCNCC3)nc3[nH]ccc23)c1`, 41%; that for `Cc1cccc(NC(=O)c2[nH]nc(C(C)C)c2Br)n1`, 12.5%.
Take `c1ccc(Oc2cccc(OC34CCCN(CC3)C4)c2)cc1` (centres undefined): the Percent Effect was found to be 51%.
For the compound `Cc1nccn1CCCn1cncc1-c1ccc2c(c1)CCC(C)N2C` (centres undefined), the Percent Effect turned out to be 83.2%.
The result for `Cc1cccc(CN2CC[C@@H]3[C@@H]2CCN3C(=O)c2cc(C)oc2C)n1` reads 25.6%; that for `Cn1cc(NS(=O)(=O)c2ccc(OC(F)(F)F)cc2)ccc1=O`, 82%.
As for `Cc1ccc(CN2CCN(C(=O)C3CCC3)[C@@H]3CS(=O)(=O)C[C@@H]32)cc1C`, the Percent Effect was found to be 20.6%.
On to `O=S(=O)(N1CCCC1)N1C[C@@H](c2cccc(F)c2)[C@@H]2NCCCCC[C@H]21`, for which the Percent Effect worked out at -7.37%.
Then `CN(Cc1ccco1)[C@@H]1CN(Cc2nccn2C)[C@@H]2CCCO[C@H]12`, with 27%.
The result for `CCOc1ccc(-c2c(C#N)c(N)nc3c2COCC3)cn1` reads 21.7%; that for `Cc1ccc(N2CC[C@H]3C[C@H](C(=O)NCc4ccco4)O[C@H]3C2)nn1`, 18.1%; that for `Cc1cc(C)n(CC(=O)N2CCCCC2CCN(C)C)c(=O)n1` (centres undefined), 16%.
Take `Cc1cc(N2CCC(O)CC2)nc(C)n1`: the Percent Effect stood at 13.7%.
As to `COc1ccc(-n2cc(CCO)cn2)cc1C(N)=O`, the Percent Effect came to 34.2%.
Then `c1ccc(CN2CC[C@@H]3O[C@H](COCc4ccncc4)CC[C@@H]32)nc1`, with 10.9%; and `Clc1cc(NCc2ncc[nH]2)nc2[nH]ccc12`, with 10.8%; and `Cc1nc(CN2CCO[C@H]3[C@H](OCC(=O)N(C)C)CC[C@@H]32)cs1`, with -9.73%.
For `COc1ccccc1C(=O)NC(c1ccccn1)[C@H]1CC[C@H](CN)CC1` (some centres undefined), the Percent Effect was found to be 88.4%.
The result for `COc1cc(CN2CCN(c3cccc(OC)c3)C(=O)C2)cc(OC)c1` reads 18.3%; that for `Cc1noc([C@H]2C[C@H]3OCC[C@H]3N(C3CCC3)C2)n1`, -1.06%.
In the case of `CCCn1nc2c(cc1=O)CN(Cc1nc(CCOC)no1)CC2`, the Percent Effect turned out to be 48.1%.
Then `CN(Cc1ccco1)C(=O)c1ccc(=O)n(C)c1`, with 14.9%.
Then `O=C(c1cc(=O)n(-c2ccccc2)[nH]1)N1CCCC(c2ccn[nH]2)C1` (centres undefined), with 59%.
The result for `COC[C@]12COC[C@H]1CN(Cc1ccc3c(c1)OCO3)C2` reads 1.98%; that for `O=C(C1=CCCC1)N1C[C@H](Oc2cccnc2)[C@H]2OCCC[C@H]21`, 3.85%; that for `CCN1CCN(Cc2c(-c3ccco3)[nH]c3ncccc23)CC1`, 4.35%.
Regarding `COCCN(CC1CC1)c1nc(CCN)nc2sc(C)c(C)c12`, the Percent Effect stood at 32.7%.
The result for `CCCc1ccc(CN2CCN(C(=O)NCC)[C@H]3CS(=O)(=O)C[C@H]32)o1` reads 13.2%; that for `COC(=O)c1ccc(CNC(=O)Nc2ccc(=O)n(C)c2)cc1`, 120%; that for `CC(CCc1ccccc1F)C(=O)NS(=O)(=O)N(C)C(C)C` (centres undefined), 19.5%.
Then `CCC1=N[C@@]2(CC[C@@H]3CN(Cc4ccccc4C)C[C@@H]32)C(=O)N1C`, with 10%; and `Cc1nc(CN2CCc3nc(NC(C)C)nc(C)c3C2)cs1`, with 47.9%.
The result for `COc1cccc(CN2C[C@@H]3COC[C@]3(COc3cccnc3)C2)c1` reads 19.3%; that for `COc1cc(-n2cc(CCO)cn2)ccc1NC(C)=O`, 31.6%; that for `O=C(CCc1n[nH]c2c1CCCC2)N1C[C@@H]2CC[C@H](C1)N(CC1CC1)C2`, 56.5%.
As for `Cc1cc(N2CCN(CC(=O)N(C)C)CC2)nc(-c2ccncc2)n1`, the Percent Effect is 51.4%.
Then `CN1CCN(c2cccc(NC(=O)NCc3csc(N(C)C)n3)c2)C1=O`, with 64.7%; and `c1csc(N2CCCN(c3ncnc4sccc34)CC2)n1`, with 22.4%; and `COc1ccc(NC(=O)Cn2nc(C)c(C)cc2=O)cc1`, with -0.8%.
